# Several values for one entry are separate records, joined by “and”; a condition that tells them apart may be missing. Identical values can stand only once. About 83,000 compounds went through this panel and 20% of them were active in at least one assay; those are over-represented in the sample as a whole.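 Treatment: one concentration, 48 hours, 96-well format. Scoring: percent growth, with anything below 10 considered active.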 Activity calls are given as the source filed them.
# Columns and labels:
# Assay in all cases: NCI-60 one-dose screen, 48 h (100 = growth as untreated, 0 = no growth, -100 = all killed)
# Settings in all cases: 10 µM unless noted
# NCI-H23 lung = test system: NCI-H23 lung
# NCI-H226 lung = test system: NCI-H226 lung
# NCI-H322M lung = test system: NCI-H322M lung
# HOP-62 NSCLC = test system: HOP-62 NSCLC
# HOP-92 NSCLC = test system: HOP-92 NSCLC
# NCI-H522 lung = test system: NCI-H522 lung
# 786-0 renal = test system: 786-0 renal
# DU-145 prostate = test system: DU-145 prostate
# K-562 leukemia = test system: K-562 leukemia
# MALME-3M melanoma = test system: MALME-3M melanoma
# MDA-MB-231 breast = test system: MDA-MB-231 breast
# RXF 393 renal = test system: RXF 393 renal
# SF-268 CNS = test system: SF-268 CNS
# SF-295 CNS = test system: SF-295 CNS
# SF-539 CNS = test system: SF-539 CNS
# UACC-257 melanoma = test system: UACC-257 melanoma
# M14 melanoma = test system: M14 melanoma
# NCI-H460 lung = test system: NCI-H460 lung
# A549/ATCC NSCLC = test system: A549/ATCC NSCLC
# COLO 205 colon = test system: COLO 205 colon
Structure (SMILES),growth (NCI-H23 lung),growth (NCI-H226 lung),growth (NCI-H322M lung),growth (HOP-62 NSCLC),growth (HOP-92 NSCLC),growth (NCI-H522 lung),growth (786-0 renal),growth (DU-145 prostate),growth (K-562 leukemia),growth (MALME-3M melanoma),growth (MDA-MB-231 breast),growth (RXF 393 renal),growth (SF-268 CNS),growth (SF-295 CNS),growth (SF-539 CNS),growth (UACC-257 melanoma),growth (M14 melanoma),growth (NCI-H460 lung),growth (A549/ATCC NSCLC),growth (COLO 205 colon)
COc1ccc2nc(Cl)cc(C)c2c1,101% (inactive) and 107% (inactive),96.5% (inactive) and 104% (inactive),91.3% (inactive) and 98.1% (inactive),104% (inactive) and 65% (inactive),104% (inactive) and -11.5% (active),97.5% (inactive) and 112% (inactive),97.2% (inactive) and 79.2% (inactive),104% (inactive) and 101% (inactive),104% (inactive) and 89.5% (inactive),97.5% (inactive) and 127% (inactive),99.9% (inactive) and 102% (inactive),91.6% (inactive) and 75.9% (inactive),101% (inactive) and 116% (inactive),92.8% (inactive) and 87.6% (inactive),96.5% (inactive) and 107% (inactive),100% (inactive) and 95.9% (inactive),100% (inactive) and 109% (inactive),–,–,–
O=C(Nc1ccc(Br)cc1)c1cc(Br)ccc1O,0.675% (active) and -16.7% (active),18.2% (inactive) and -33.2% (active),–,20.2% (inactive) and -5.46% (active),-23% (active) and -12% (active),-13.8% (active) and 2.52% (active),0.723% (active) and 2.62% (active),19.9% (inactive) and 8.81% (active),9.25% (active) and -22.8% (active),-31.4% (active) and -27.8% (active),-36.1% (active) and -21.9% (active),2.31% (active) and 38.3% (inactive),9.39% (active) and 9.12% (active),-22.6% (active) and -16.5% (active),18.3% (inactive) and -1.29% (active),14% (inactive) and 8.51% (active),8.56% (active) and 8.13% (active),2.62% (active) and 3.86% (active),14.8% (inactive) and 14.7% (inactive),92.9% (inactive) and -42.3% (active)
Oc1nc(NCCc2ccccc2)sc1/C=C1\C=Nc2ncccc21,2.96% (active) and 9.1% (active),22.4% (inactive) and 3.3% (active),–,-2.98% (active) and 19.9% (inactive),11.8% (inactive) and -9.73% (active),4.33% (active) and 26.6% (inactive),19.7% (inactive) and 9.01% (active),15.3% (inactive) and 20.7% (inactive),28.5% (inactive) and 29.9% (inactive),44.8% (inactive) and 30.6% (inactive),25.9% (inactive) and 25.5% (inactive),-30.1% (active) and -20.2% (active),8.87% (active) and 10.4% (inactive),18.7% (inactive) and 22.6% (inactive),-37.2% (active) and 0.397% (active),-1.71% (active) and 14.6% (inactive),31.7% (inactive) and 29.9% (inactive),15.1% (inactive) and 14.1% (inactive),8.14% (active) and 19.1% (inactive),-6.84% (active) and 4.78% (active)
O=[N+]([O-])c1ccc(-n2[nH]nnc2=S)cc1,98.5% (inactive),107% (inactive),92.8% (inactive),102% (inactive),102% (inactive),91.3% (inactive),106% (inactive),112% (inactive),102% (inactive),89.2% (inactive),93.6% (inactive),166% (inactive),98.3% (inactive),95.2% (inactive),104% (inactive),113% (inactive),109% (inactive),–,102% (inactive),100% (inactive)
O=C(Nc1cccc(-n2ccc3c(NC(=O)c4ccccc4)nccc32)c1)c1ccc(Cl)c(C(F)(F)F)c1,-9.83% (active) and 72.4% (inactive),34.5% (inactive) and 75.3% (inactive),–,-50.5% (active) and 67.7% (inactive),-13.5% (active),82.8% (inactive),-74.9% (active) and 48% (inactive),-36% (active) and 61.6% (inactive),2.58% (active) and 27.6% (inactive),-35.4% (active),-11.2% (active) and 81.4% (inactive),-89.4% (active) and 94.8% (inactive),-44.1% (active),-53.7% (active) and 38.4% (inactive),-66% (active) and 52.8% (inactive),65.2% (inactive),-29.6% (active) and 64% (inactive),-51.4% (active) and 12.8% (inactive),36.8% (inactive),-49.7% (active) and 55.7% (inactive)
O=[N+]([O-])c1ccc(Oc2ccccc2)cc1,95.7% (inactive) and 105% (inactive),103% (inactive),104% (inactive) and 111% (inactive),106% (inactive) and 95.9% (inactive),48.8% (inactive) and 77.1% (inactive),108% (inactive) and 103% (inactive),103% (inactive) and 106% (inactive),117% (inactive) and 127% (inactive),118% (inactive) and 123% (inactive),106% (inactive) and 124% (inactive),109% (inactive) and 136% (inactive),117% (inactive) and 118% (inactive),106% (inactive) and 99.4% (inactive),95.4% (inactive) and 121% (inactive),104% (inactive) and 98.1% (inactive),108% (inactive) and 91.7% (inactive),98.6% (inactive) and 108% (inactive),–,104% (inactive) and 89.5% (inactive),109% (inactive) and 110% (inactive)
O=C(CN1CCOCC1)N1CCOCC1,110% (inactive) and 104% (inactive),105% (inactive) and 113% (inactive),–,106% (inactive) and 112% (inactive),75.3% (inactive),75.3% (inactive) and 101% (inactive),102% (inactive) and 108% (inactive),120% (inactive) and 117% (inactive),102% (inactive) and 108% (inactive),90.6% (inactive),108% (inactive) and 98.1% (inactive),126% (inactive) and 119% (inactive),108% (inactive) and 115% (inactive),113% (inactive) and 104% (inactive),111% (inactive) and 101% (inactive),107% (inactive) and 106% (inactive),97.4% (inactive) and 106% (inactive),111% (inactive) and 114% (inactive),103% (inactive),115% (inactive) and 105% (inactive)
Nc1nc(SC/C=C/CCl)c2[nH]cnc2n1,102% (inactive) and 98.1% (inactive),95.8% (inactive) and 131% (inactive),112% (inactive) and 115% (inactive),106% (inactive) and 99.8% (inactive),–,95.1% (inactive) and 86.7% (inactive),102% (inactive) and 99.1% (inactive),110% (inactive),103% (inactive) and 90.7% (inactive),114% (inactive) and 92.3% (inactive),112% (inactive) and 102% (inactive),112% (inactive) and 133% (inactive),104% (inactive) and 107% (inactive),97.2% (inactive) and 112% (inactive),114% (inactive) and 97.5% (inactive),94.7% (inactive) and 102% (inactive),–,–,95.4% (inactive) and 103% (inactive),104% (inactive) and 116% (inactive)
CCCCCCCCCCCCCCCCOc1ccc(C)cc1,98.2% (inactive),107% (inactive),111% (inactive),–,–,104% (inactive),107% (inactive),110% (inactive),108% (inactive),103% (inactive),100% (inactive),118% (inactive),114% (inactive),–,93.2% (inactive),111% (inactive),111% (inactive),114% (inactive),102% (inactive),111% (inactive)
